Nrf2 ARE act: activates Nrf2 signaling; AREc32 ARE-luciferase reporter (MCF7-derived line), luminescence, 24 h; AID 624171; 0.31% of 410,000 active; Potency, µM (top dose mostly 46.1 µM), most hits filed as activators; further: nearly all actives have a fitted effect of over 65% in size
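Steps: seed AREc32_Fluc cells (1000/well, 5% FBS OPTI-MEM); incubate overnight at 37 deg C; add 23 nL compound; incubate 24 hr; add Steady-Glo; hold 30 min RT; read luminescence.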
A549 tox: counter-screen for Nrf2 inhibitors: cytotoxicity in A549 cells | A549 ARE-Fluc cells, CellTiter-Fluor viability, 18-24 h | Potency, µM (top dose mostly 46 µM), hits mostly inhibitors | 0.16% of 390,000 active | AID 504648
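Cytotoxicity counterscreen: CellTiter-Fluor fluorescence was measured in A549 ARE_Fluc cells after 18-24 h of compound exposure in a concentration series. The subsequent BugLite luminescent read reports ARE-luciferase activity.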
Nrf2 block: blocks Nrf2 signaling | A549 ARE-Fluc reporter, luciferase luminescence, 18-24 h | 2.1% of 360,000 active | AID 504444 | Potency, µM (series often up to 46 µM), most hits filed as inhibitors; further: nearly all actives have a fitted effect of over 60% in size
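A549 ARE_Fluc cells, 5000/well, 5% FBS OPTI-MEM; compounds in dose-response, 18-24 h at 37 °C/5% CO2; CellTiter-Fluor viability read (Ex 405/Em 525), then BugLite luciferase luminescence = Nrf2 activity.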
ELG1 DNA repair: inhibitors of ELG1-dependent DNA repair in HEK293T cells | HEK293T ELG1-luciferase reporter, luminescence, 16 h; DNA damage induced by 5-fluorouridine | 2.3% of 330,000 active | AID 504467 | Potency, µM (top dose mostly 46.1 µM), actives largely listed as inhibitors; further: nearly all actives have a fitted effect of over 55% in size
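Quantitative HTS, concentration-response format. 2,000 cells/well co-treated with 5-fluorouridine and compound, 16 hr in 5% CO2 at 37 °C; ONE-Glo luminescence read after 30 min.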
Numbers stand for hits; . = inactive; ? = inconclusive; / = not tested or not shown; [ ] = remark or other dose. This is a sample that favours compounds with a hit; in the whole collection about 3.7% have one here. The call rests on the fitted dose curve; in most records, active means well fitted curve in the direction sought with a large enough effect; inconclusive means small, poorly fitted or top-dose-only effect, or another doubt; inactive means no such curve, though single readings can be large; an effect the other way counts as inactive or inconclusive.

SMILES | Nrf2 ARE act | A549 tox | Nrf2 block | ELG1 DNA repair
C=C(C)CNC(=S)N/N=C/c1ccco1 | 11.2µM | . | . | .
c1ccc(-c2nc(NCC3CCCO3)c3oc4ccccc4c3n2)cc1 (stereo not drawn) | . | . | . | 16.4µM
CC12C=CC(=O)C=C1CCC1C2CCC2(C)C(C(=O)CO)CCC12 (stereo not drawn) | . | . | ? | /
Cn1c(=O)oc2cc(S(=O)(=O)N3CCC(C(=O)N4CCN(c5cccc(Cl)c5)CC4)CC3)ccc21 | . | . | ? | /
Cc1ccc(NC(=O)C(C)c2ccc(-c3ccccc3)c(F)c2)cc1 (stereo not drawn) | . | ? | 14.6µM | ?
CN(C)S(=O)(=O)c1ccc(S(=O)(=O)N2CCCC(C(=O)NC3CC3)C2)cc1 (stereo not drawn) | . | . | 20.6µM | ?
N=C1/C(=C/c2cccn2CCOc2ccccc2)C(=O)N=C2SC=C(c3ccccc3)N12 | . | ? | . | 18µM
CC(C)CC(N)c1cn([C@@H](CCC(=O)O)C(=O)N2CCNCC2)nn1 (stereo partly drawn) | . | . | . | .
CCn1nc(C)c(C(=O)Nc2cc(Oc3cc(C)cc(C)c3)cc([N+](=O)[O-])c2)c1C | . | ? | 21µM | 13µM
CC(C)Cc1nn2c(=O)cc(COC(=O)c3ccccc3NC(=O)c3cccs3)nc2s1 | . | . | / | /
CCN(CC)S(=O)(=O)c1ccc(S(=O)(=O)N2CCCC(C(=O)NC3CC3)C2)cc1 (stereo not drawn) | . | . | 5.8µM | .
O=C(Nc1ccccc1Cc1ccccc1)c1ccccc1NS(=O)(=O)c1ccc(Cl)s1 | . | ? | 18µM | ?
CC1Cc2cc(S(=O)(=O)CCC(=O)NCc3ccco3)ccc2N1C(=O)C1CC1 (stereo not drawn) | . | . | . | .
Cc1nn(-c2ccccc2)c2nc(N)c(C#N)c(-c3ccc(C(C)(C)C)cc3)c12 | . | ? | . | ?
COc1ccc([N+](=O)[O-])c(OC)c1C(=O)NC(=O)Nc1c(F)cc(F)cc1F | . | . | . | .
COc1ccc(/C=N/NC(=O)c2cccc(C(=O)N/N=C/c3ccc(OC)c(OC)c3)n2)cc1OC | . | . | . | ?
Cc1[nH]n(-c2ccccc2)c(=O)c1/C=N\NC(=O)C1COc2ccccc2O1 (stereo not drawn) | . | . | 16µM | ?
CC(=O)c1ccc(N2CCN(C(=O)c3ccc4c(=O)n(-c5ccccc5)c(=O)[nH]c4c3)CC2)cc1 | . | . | ? | 23.1µM
NC(=NCc1ccccc1)NN=Cc1ccnc2ccccc12 | . | / | / | /
CC1CCN(C(=O)c2ccc(S(=O)(=O)Cc3ccccc3F)c([N+](=O)[O-])c2)CC1 | . | . | . | 21µM
Cc1cc(C)n(-c2nc(NCC(C)O)c3c4c(sc3n2)COC(C)(C)C4)n1 (stereo not drawn) | . | . | . | 14.6µM
O=C(N/N=C/c1ccccn1)c1cc(-c2ccc(Cl)cc2)nc2ccccc12 | . | ? | 9.2µM | ?
Clc1ccsc1-c1ccnc(-n2cccc2)n1 | 10µM | . | ? | ?
CCOC(=O)C1CCCN(S(=O)(=O)c2cc3c(cc2C)NC(=O)CO3)C1 (stereo not drawn) | . | . | . | /
Nc1cccc(CP(=O)(c2ccccc2)c2ccccc2)c1 | . | . | . | ?
SMILES | Nrf2 ARE act | A549 tox | Nrf2 block | ELG1 DNA repair
N#CC(c1ccc(Cl)cc1)c1ccc2c(C(F)(F)F)cc(C(F)(F)F)nc2n1 (stereo not drawn) | . | 5.8µM | 1.46µM | ?
O=C(COc1ncnc2ccccc12)Nc1cccc(S(=O)(=O)N2CCOCC2)c1 | . | . | . | ?
CSc1ccc(CN2C(=O)C(F)(F)Oc3c(C(C)=O)cccc32)cc1 | . | / | / | /
COCc1nc2cccnc2n1C1CCN(S(=O)(=O)N(C)C)CC1 | . | . | . | /
O=C(COC(=O)c1cccc(F)c1)Nc1ccc(Cl)cn1 | . | . | . | .
CCc1nnc(NC(=O)Cc2ccc(OC)c(OC)c2)s1 | . | . | . | .
COc1cccc(Nc2nc(N)c([N+](=O)[O-])c(N3CCOCC3)n2)c1 | . | . | . | 23µM
CCOc1ccccc1N1CCN(C(=O)c2cc(S(=O)(=O)N3CCCCC3)ccc2C)CC1 | . | . | . | ?
CS(=O)(=O)N1CCc2cc(-c3csc(NC(=O)Cc4ccccc4)n3)ccc21 | . | . | 21µM | 18µM
O=C(CN1C(=O)COc2ccccc21)N1CCCC1 | . | . | . | .
COc1cc2c(cc1OC)CN(C(=O)CSc1nc(C)cc(C)c1C#N)CC2 | . | . | ? | 2.6µM
COc1cc(NC(=O)c2ccccc2OCc2ccccc2)cc(OC)c1OC | . | . | ? | 16.4µM
COC(=O)C1=C(C)N(Cc2ccccc2)C(=O)N[C@H]1c1cccc(C(F)(F)F)c1 | . | . | ? | .
COC(=O)/C=C1\S/C(=N/N=C/c2ccco2)NC1=O | ? | . | ? | .

Bioassay records (PubChem BioAssay)
